Test results taken from PubChem BioAssay (Tox21).
Records with an inconclusive call do not appear. Entries that show only a call come without a potency. A number with no mark means an inactive call. Calls of active or inactive are those of the source. Unless noted, calls follow the shape of the dose curve; as a rule, active = well fitted curve in the direction sought with a large enough effect in the repeat runs; inconclusive = weak or mixed curves; inactive = no such curve, though single readings can be large; an effect the other way counts as inactive or inconclusive. Positions of bridges follow the written chain, without caps; N, C: chain ends. Residues, ends and D or L forms follow the SMILES beside them.

Legend:
[1] = qHTS assay to identify aromatase inhibitors - cell viability counter screen (AID 743084);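 also: cells stimulated with testosterone during compound exposure; nearly all actives have a fitted effect of over 55% in size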; also: potency is read from the fitted curve at half-maximal effect
[2] = qHTS assay to identify small molecule that activate the aryl hydrocarbon receptor (AhR) signaling pathway - cell viability counter screen (AID 743086); also: nearly all actives have a fitted effect of over 45% in size; also: potency is read from the fitted curve at half-maximal effect
Outline: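 HepG2-AhR-luc (HG2L7.5c1) cells, 4000/well, treated 24 h at 37 C with compound; viability measured as CellTiter-Fluor fluorescence after 30 min in the same wells as the luciferase read.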

[3] = qHTS assay to identify small molecule phospholipidosis (PLD) inducers (AID 1259344; active = well fitted curve in the direction sought with a large enough effect; an effect the other way counts as inactive or inconclusive)
Outline: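 Read-out is LipidTOX Red fluorescence (ex 595/em 615) imaged in HepG2 cells after 24 h compound exposure at 37 C, with Hoechst nuclear counterstain (ex 352/em 461) allowing per-cell normalisation.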

[4] = target: Nuclear receptor subfamily 1 group I member 2 (Homo sapiens) (UniProt O75469); experiment: CYP3A4 induction through human pregnane X receptor (PXR) by small molecules, qHTS assay (AID 1346984); also: nearly all actives have a fitted effect of over 40% in size
Outline: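 After 24 h at 37C with compound, DPX-2 cells (HepG2, co-transfected PXR response element and CYP3A4 promoter-luciferase) got 3uM final P450-Glo Luciferin-IPA for 3 h; One-Glo luminescence followed.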

[5] = target: Nuclear receptor subfamily 1 group I member 2 (Homo sapiens) (UniProt O75469); experiment: Human pregnane X receptor (PXR) activation by small molecules, qHTS assay (AID 1346985); also: nearly all actives have a fitted effect of over 40% in size
Outline: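 DPX-2 cells (HepG2 co-transfected with a PXR response element and a CYP3A4-promoter luciferase construct) were seeded at 2,000 per well, rested 5 hr at 37C, then exposed to DMSO-dissolved compounds for 24 hr. Activation was read as luciferase luminescence.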

[6] = target: Aryl hydrocarbon receptor (Homo sapiens) (UniProt P35869); experiment: qHTS assay to identify small molecule that activate the aryl hydrocarbon receptor (AhR) signaling pathway (AID 743085); also: nearly all actives have a fitted effect of over 15% in size; also: potency is read from the fitted curve at half-maximal effect;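 as to activation: HG2L7.5c1 human HepG2 liver cells with stably integrated DRE-driven firefly reporter; series mostly up to about 70 µM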
Sequence of Aryl hydrocarbon receptor (Homo sapiens) (P35869 whole entry, looked up): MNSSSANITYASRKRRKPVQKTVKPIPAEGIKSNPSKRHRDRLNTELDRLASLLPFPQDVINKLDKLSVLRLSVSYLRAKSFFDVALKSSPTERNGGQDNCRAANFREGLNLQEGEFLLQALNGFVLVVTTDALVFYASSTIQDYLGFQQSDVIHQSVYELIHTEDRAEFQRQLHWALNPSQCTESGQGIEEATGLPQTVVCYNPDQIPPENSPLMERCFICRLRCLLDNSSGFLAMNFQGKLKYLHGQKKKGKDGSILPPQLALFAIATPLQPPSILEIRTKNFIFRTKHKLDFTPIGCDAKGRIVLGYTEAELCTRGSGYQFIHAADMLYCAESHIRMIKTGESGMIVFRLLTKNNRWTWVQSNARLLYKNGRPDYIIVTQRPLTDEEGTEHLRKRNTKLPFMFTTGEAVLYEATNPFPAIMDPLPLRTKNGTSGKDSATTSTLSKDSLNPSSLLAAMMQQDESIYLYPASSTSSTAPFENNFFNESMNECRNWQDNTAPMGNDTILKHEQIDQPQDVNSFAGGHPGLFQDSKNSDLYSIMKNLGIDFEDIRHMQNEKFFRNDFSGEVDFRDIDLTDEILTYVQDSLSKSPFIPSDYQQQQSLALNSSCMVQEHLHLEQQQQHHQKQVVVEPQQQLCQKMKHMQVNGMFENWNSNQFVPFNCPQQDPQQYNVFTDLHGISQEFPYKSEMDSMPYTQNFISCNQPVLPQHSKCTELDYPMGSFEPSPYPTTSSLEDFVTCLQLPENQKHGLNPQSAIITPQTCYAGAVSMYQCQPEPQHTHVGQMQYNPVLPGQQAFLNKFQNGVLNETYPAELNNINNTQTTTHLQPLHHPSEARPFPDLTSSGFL
Outline: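 Cell line HG2L7.5c1 (human hepatoma, 20× DRE-luc). Plated, 5 h 37C, compound/DMSO added, 24 h 37C. CellTiter-Fluor 30 min 37C → fluorescence; then ONE-Glo 30 min RT → luminescence.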

[7] = target: Peroxisome proliferator-activated receptor gamma (Homo sapiens) (UniProt P37231); experiment: qHTS assay to identify small molecule agonists of the peroxisome proliferator-activated receptor gamma (PPARg) signaling pathway (AID 743094; active = well fitted activation curve with a large enough effect in the signal ratio in the repeat runs, not every such curve was filed as active; the % refers to the signal ratio)
Sequence of Peroxisome proliferator-activated receptor gamma (Homo sapiens) (P37231 whole entry, looked up): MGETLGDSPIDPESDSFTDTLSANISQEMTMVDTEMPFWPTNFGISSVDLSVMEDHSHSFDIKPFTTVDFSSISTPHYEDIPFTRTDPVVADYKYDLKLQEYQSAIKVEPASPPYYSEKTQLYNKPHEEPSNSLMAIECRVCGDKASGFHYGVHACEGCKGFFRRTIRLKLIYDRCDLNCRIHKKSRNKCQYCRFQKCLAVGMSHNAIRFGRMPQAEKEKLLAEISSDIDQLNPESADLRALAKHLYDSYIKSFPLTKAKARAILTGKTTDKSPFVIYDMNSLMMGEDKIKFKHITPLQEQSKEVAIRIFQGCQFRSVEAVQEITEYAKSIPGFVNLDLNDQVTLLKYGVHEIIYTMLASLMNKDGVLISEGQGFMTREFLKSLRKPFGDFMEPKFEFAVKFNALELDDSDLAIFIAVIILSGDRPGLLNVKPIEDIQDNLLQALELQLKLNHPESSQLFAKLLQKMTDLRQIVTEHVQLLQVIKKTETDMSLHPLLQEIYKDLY
Outline: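 Fluorescence-based beta-lactamase readout in HEK293H PPARg UAS-bla cells after 17 h compound exposure (37C) and 1 h B/G FRET substrate incubation at room temperature.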

For `COc1ccc(C2(C#N)CCC(C(=O)O)CC2)cc1OC1CCCC1` (stereo not given), the Potency [1] was “inactive”, the Potency [2] was “inactive” and the Potency [3] was “inactive”. The Potency [4] was “inactive” and the Potency [5] was “inactive”.
With `NCCCC[C@H](NC(=O)[C@@H]1CCCN1C(=O)[C@@H]1CSSC[C@H](NC(=O)CNC(=O)CNC(=O)CN)C(=O)N[C@@H](Cc2ccc(O)cc2)C(=O)N[C@@H](Cc2ccccc2)C(=O)N[C@@H](CCC(N)=O)C(=O)N[C@@H](CC(N)=O)C(=O)N1)C(=O)NCC(N)=O` (H-GGGCYFQNCPKG-NH2; disulfide 4-9) the Potency [1] was “inactive”, the Potency [6] was “inactive” and the Potency [2] was “inactive”. For the same molecule, the Potency [7] was “inactive” and the Potency [3] was “inactive”.
For `CCC(c1ccccc1)c1noc(CCN(CC)CC)n1` (stereo not given), the Potency [1] was “inactive”, the Potency [6] was “inactive” and the Potency [2] was “inactive”. The Potency [7] was “inactive” and the Potency [3] was “inactive”.
For `CC(O)[C@@H]1NC(=O)[C@H](CCCCN)NC(=O)[C@@H](Cc2c[nH]c3ccccc23)NC(=O)[C@H](Cc2ccccc2)NC(=O)[C@@H](NC(=O)[C@H](N)Cc2ccccc2)CSSC[C@@H](C(=O)N[C@H](CO)[C@@H](C)O)NC1=O` (stereo not given in full), the Potency [1] was “inactive”, the Potency [6] was “inactive” and the Potency [2] was “inactive”. The Potency [7] was “inactive” and the Potency [3] was “inactive”.
In the case of `CCCCCC(O)/C=C/C=O` (stereo not given), the Potency [1] is reported as “inactive”, the Potency [6] is reported as “inactive” and the Potency [2] is reported as “inactive”. For the same molecule, the Potency [7] was “inactive” and the Potency [3] was “inactive”.
With `CC(C)(C)CC(=O)OCC(=O)[C@@]12OC(C)(C)O[C@@H]1C[C@H]1[C@@H]3CCC4=CC(=O)C=C[C@]4(C)[C@@]3(F)[C@@H](O)C[C@@]12C` the Potency [1] was “inactive”, the Potency [6] was “inactive” and the Potency [2] was “inactive”. The Potency [7] was “inactive” and the Potency [3] was “inactive”.
In the case of `Cc1cccc(C)c1N(CCCc1cccnc1)C(=O)C(C)N` (stereo not given), the Potency [1] is reported as “inactive”, the Potency [6] is reported as “inactive” and the Potency [2] is reported as “inactive”. The Potency [7] was “inactive” and the PLD induction [3] was -1.49% [at 1.53 µM].
With `CCOC(=O)Cc1cccc(-c2cc(CCCCCCc3ccc(O[C@H]4O[C@H](COC(C)=O)[C@@H](OC(C)=O)[C@H](OC(C)=O)[C@@H]4OC(C)=O)c(-c4cccc(CC(=O)OCC)c4)c3)ccc2O[C@H]2O[C@H](COC(C)=O)[C@@H](OC(C)=O)[C@H](OC(C)=O)[C@@H]2OC(C)=O)c1` the Potency [1] was “inactive”, the Potency [6] was “inactive” and the Potency [2] was “inactive”. The Potency [7] was “inactive” and the Potency [3] was “inactive”.
For `CN(CCO)CC(O)Cn1cnc2c1c(=O)n(C)c(=O)n2C` (stereo not given) (tested in a mixture with another compound), the Potency [1] was “inactive”, the Potency [6] was “inactive” and the Potency [2] was “inactive”. For the same molecule, the Potency [7] was “inactive” and the Potency [3] was “inactive”.
In the case of `CC1(C)S[C@@H]2[C@H](NC(=O)Cc3ccccc3)C(=O)N2[C@H]1C(=O)O`, the Potency [1] is reported as “inactive”, the Potency [6] is reported as “inactive” and the Potency [2] is reported as “inactive”. The Potency [7] was “inactive” and the Potency [3] was “inactive”.
For `O=S(=O)(O)Oc1ccc(C(c2ccc(OS(=O)(=O)O)cc2)c2ccccn2)cc1`, the Potency [1] was “inactive”, the Potency [6] was “inactive” and the Potency [2] was “inactive”. The Potency [7] was “inactive” and the Potency [3] was “inactive”.
In the case of `Cn1nnnc1SCC1=C(C(=O)O)N2C(=O)[C@@H](NC(=O)[C@H](OC=O)c3ccccc3)[C@H]2SC1`, the Potency [1] is reported as “inactive”, the Potency [6] is reported as “inactive” and the Potency [2] is reported as “inactive”. For the same molecule, the Potency [7] was “inactive” and the Potency [3] was “inactive”.
With `C/C1=C2N=C(/C=C3N=C(/C(C)=C4\[N-]C(C(CC(N)=O)C4(C)CCC(=O)NCC(C)OP(=O)([O-])OC4C(CO)OC(n5cnc6cc(C)c(C)cc65)C4O)C4(C)N=C1C(CCC(N)=O)C4(C)CC(N)=O)C(CCC(N)=O)C\3(C)C)C(CCC(N)=O)C/2(C)CC(N)=O.[CH3-].[Co+3]` (stereo not given) the Potency [1] was 23700 nM (active), the Potency [6] was “inactive” and the Potency [2] was 26600 nM (active). For the same molecule, the Potency [7] was “inactive” and the Potency [3] was “inactive”.
With `O=C[C@H](O)[C@@H](O)[C@H](O[C@H]1O[C@H](CO)[C@@H](O[C@H]2O[C@H](CO)[C@@H](O)[C@H](O)[C@H]2O)[C@H](O)[C@H]1O)[C@H](O)CO` the Potency [1] was “inactive”, the Potency [6] was “inactive” and the Potency [2] was “inactive”. The Potency [7] was “inactive” and the Potency [3] was “inactive”.
For `c1cnc2cc3c(cc2n1)[C@@H]1CNC[C@H]3C1`, the Potency [1] was “inactive”, the Potency [6] was “inactive” and the Potency [2] was “inactive”. The Potency [7] was “inactive” and the Potency [3] was “inactive”.
With `COc1ccc(C2NC(=S)N3C(c4ccc(OC)c(OC)c4)NC(=S)N23)cc1OC` (stereo not given) the Potency [1] was 188 nM (active), the Potency [6] was “inactive” and the Potency [2] was 211 nM (active). For the same molecule, the Potency [7] was “inactive” and the PLD induction [3] was -4.32% [at 7.66 µM].
With `C/C(=C(\CCOC(=O)c1ccccc1)SS/C(CCOC(=O)c1ccccc1)=C(/C)N(C=O)Cc1cnc(C)nc1N)N(C=O)Cc1cnc(C)nc1N` the Potency [1] was “inactive”, the Potency [6] was “inactive” and the Potency [2] was “inactive”. The Potency [7] was “inactive” and the Potency [3] was “inactive”.
With `COCC1=C(C(=O)OC(C)OC(=O)OC(C)C)N2C(=O)[C@@H](NC(=O)/C(=N\OC)c3csc(N)n3)[C@H]2SC1` (stereo not given in full) the Potency [1] was “inactive”, the Potency [6] was “inactive” and the Potency [2] was “inactive”. The Potency [7] was “inactive” and the Potency [3] was “inactive”.
For `O=C(NCCNCC(O)COc1ccc(O)cc1)N1CCOCC1` (stereo not given), the Potency [1] was “inactive”, the Potency [6] was “inactive” and the Potency [2] was “inactive”. The Potency [7] was “inactive” and the Potency [3] was “inactive”.
In the case of `C[N+](C)(CCCCCC[N+](C)(C)C1c2ccccc2-c2ccccc21)C1c2ccccc2-c2ccccc21`, the Potency [1] is reported as “inactive”, the Potency [6] is reported as “inactive” and the Potency [2] is reported as “inactive”. For the same molecule, the Potency [7] was “inactive” and the Potency [3] was “inactive”.
In the case of `CN(C(=O)CO)c1c(I)c(C(=O)NCC(O)CO)c(I)c(C(=O)NCC(O)CO)c1I` (stereo not given), the Potency [1] is reported as “inactive”, the Potency [6] is reported as “inactive” and the Potency [2] is reported as “inactive”. For the same molecule, the Potency [7] was “inactive” and the Potency [3] was “inactive”.
With `CCOC(=O)COc1ccc2c(C)c(CCN(CC)CC)c(=O)oc2c1` the Potency [1] was “inactive”, the Potency [6] was “inactive” and the Potency [2] was “inactive”. The Potency [7] was “inactive” and the PLD induction [3] was -3.34% [at 7.66 µM].
With `C=C[C@]1(C)C[C@@H](OC(=O)CO)[C@]2(C)[C@H](C)CC[C@]3(CCC(=O)[C@H]32)[C@@H](C)[C@@H]1O` the Potency [1] was “inactive”, the Potency [6] was “inactive” and the Potency [2] was “inactive”. For the same molecule, the Potency [7] was “inactive” and the Potency [3] was “inactive”.
In the case of `NCCCNCCCCNC(=O)C(O)NC(=O)CCCCCCN=C(N)N` (stereo not given), the Potency [1] is reported as “inactive”, the Potency [6] is reported as “inactive” and the Potency [2] is reported as “inactive”. The Potency [7] was “inactive” and the PLD induction [3] was -1.69% [at 7.66 µM].
For `COc1cc(S(C)=O)ccc1-c1nc2ncccc2[nH]1` (stereo not given), the Potency [1] was “inactive”, the Potency [6] was 2110 nM (active) and the Potency [2] was “inactive”. The Potency [7] was “inactive” and the Potency [3] was “inactive”.
In the case of `CO[C@@H]1[C@@H](O[C@@H]2O[C@H](C)[C@@H](O[C@H]3C[C@@](C)(O)[C@@H](OC(=O)CC(C)C)[C@H](C)O3)[C@H](N(C)C)[C@H]2O)[C@@H](CC=O)C[C@@H](C)[C@@H](O)/C=C/C=C/C[C@@H](C)OC(=O)C[C@H]1O`, the Potency [1] is reported as “inactive”, the Potency [6] is reported as “inactive” and the Potency [2] is reported as “inactive”. The Potency [7] was “inactive” and the Potency [3] was “inactive”.
